# An excerpt weighted towards active compounds, which were near 1.1% of everything screened.
# Mtb hypoxia rep – reduces hypoxia-regulated biosensor signal in M. tuberculosis; M. tuberculosis hypoxia-regulated fluorescent reporter, fluorescence; fluorescence inhibition, % (no concentration beside the values); 300,000 tested, 0.1% active; AID 1159583; in the data active = fluorescence inhibition mostly above about 23%, no sharp cut-off; inactive = mostly below about 17%
# Sa RN4220 lethal – S. aureus RN4220 growth inhibition; OD600, 16 h; inhibition, % (no concentration beside the values); 330,000 tested, 0.33% active; AID 1259311; in the data active = inhibition above about 85%
# SSB-PriA inh – blocks PriA binding to SSB C-terminal tail; AlphaScreen SSBct-PriA binding, biotinylated peptide; inhibition, % at 33 µM; 430,000 tested, 0.6% active; AID 1272365; in the data active = inhibition mostly above about 37%, no sharp cut-off; inactive = mostly below about 20%
# ugtP null kill – kills S. aureus RN4220 lacking UgtP; S. aureus RN4220 ugtP deletion, OD600 growth, 16 h; growth inhibition, % (test concentration not listed); 330,000 tested, 0.54% active; in the data active = growth inhibition above about 68%
# Hits are given with their value; - = inactive; . = no result shown; ! = repeats disagree.
SMILES,Mtb hypoxia rep,Sa RN4220 lethal,SSB-PriA inh,ugtP null kill
COc1ccc(C(=O)NNC(=S)NC(=O)c2ccc(F)cc2)cc1Br,-,-,-,84.7
COc1ccccc1NCc1ccc(O)c2ncccc12,.,.,-,.
COc1cccc(CSc2nc3ccccc3cc2C=O)c1,.,-,-,97.8
Cc1cnc(C(=O)Nc2nc(-c3ccccn3)cs2)cn1,.,.,120,.
CCCN1CCCc2cc(CCNC(=O)C(=O)Nc3ccc(C)c(C)c3)ccc21,.,.,-,.
COc1ccc(OC)c(C2CC(c3ccccc3)=NN2C(=S)Nc2ccccc2)c1 (configuration not stated),-,-,-,-
O=C(NC(=S)NCc1ccco1)c1ccc(Br)o1,.,.,45.0,.
CC(C)Nc1nc(C#N)nc(NC(C)C)n1,-,-,42,-
CCN(CC)CCN(C(=O)c1ccc(C(=O)c2ccccc2)cc1)c1nc2cc3c(cc2s1)OCO3,-,-,41,-
O=C(CSc1ncc(-c2ccc(Cl)c(Cl)c2)n1Cc1ccccc1)Nc1cccc(Cl)c1,.,.,-,.
CN(C)c1ccc(CNCCC(Cc2ccccc2)c2ccco2)cc1 (configuration not stated),-,-,57,-
Cc1nc(NC(=O)c2ccc(N3CCCCC3)nn2)sc1C(=O)N(C)C,.,.,48,.
COc1cc(N=Nc2ccc3ccccc3c2)ccc1O,-,-,-,93.7
O=C(c1ccc(-n2cccc2)cc1)N1CCS[C@H](c2ccccc2)CC1,.,.,35.0,.
Cc1cc(C)cc(Oc2ccccc2C=NO)c1,.,-,-,87
Oc1ccc(-c2ccc(O)c3ncccc23)c2cccnc12,.,.,-,.
CSc1nc(NC(C)C)nc(NC(C)C)n1,-,-,-,-
COC(=O)c1sc(-c2ccccc2)cc1NC(=O)C(c1ccccc1)c1ccccc1,.,.,-,.
Clc1ccc2c(NN=Cc3ccccc3Br)ccnc2c1,-,98.5,-,99.1
O=C(Nc1nnc(C2CCCO2)s1)c1cccs1 (configuration not stated),-,-,-,-
NS(=O)(=O)c1ccc(NC(=O)c2ccc(Cl)c(S(=O)(=O)NCc3ccco3)c2)cc1,22.2,-,-,-
O=C(NCc1ccc(F)cc1)c1ccc(N2CCc3ccccc32)c([N+](=O)[O-])c1,-,-,74,-
CC(=NNc1ccnc2cc(Cl)ccc12)c1ccc(N)cc1,-,-,71.3,-
O=S(=O)(NCc1cccnc1-c1cccs1)c1cccc2nsnc12,.,.,-,.
C=CCN(CC=C)S(=O)(=O)c1ccc(C(=O)Nc2sccc2C#N)cc1,.,.,-,.
SMILES,Mtb hypoxia rep,Sa RN4220 lethal,SSB-PriA inh,ugtP null kill
Cc1cccc(S(=O)(=O)N2CN(Cc3ccco3)c3nc4ccccc4nc32)c1,-,-,96,-
Cc1nc(-c2ccccc2F)sc1CNC(=O)c1c(-c2ccccc2Cl)noc1C,.,.,-,.
CS(=O)(=O)c1ccc(C(O)C(CF)NC(=O)C(Cl)Cl)cc1 (configuration not stated),.,99.1,.,99.9
COCC(=O)Nc1ccc(Nc2ccc(-n3cccn3)nn2)cc1,.,.,83.0,.
CCN1/C(=C/c2ccc3cc(C)cc(C)c3[n+]2CC)Sc2cc(C)ccc21,.,100,-,100
O=S(=O)(c1ccc(Cl)cc1)N1CCOC12CCNCC2,.,.,-,.
COC(=O)c1ccc(Cn2nc(-c3cccs3)n(C3CC3)c2=O)o1,.,.,-,.
CCOC(=O)C1=C(C)N=C2c3ccccc3C(=O)C2C1c1ccc(Cl)cc1 (configuration not stated),-,88.1,-,-
CCOC(=O)c1ccc(Oc2coc3cc(OCC(N)=O)ccc3c2=O)cc1,.,.,-,.
c1ccc(CNCCC(Cc2ccccc2)c2ccco2)cc1 (configuration not stated),-,-,-,-
O=C(Cc1csc(Nc2ccc(F)cc2)n1)Nc1ccc2c(c1)OCO2,.,.,-,.
Cc1ccc(NC(=O)c2ccc(Cl)c(S(=O)(=O)NCc3ccco3)c2)c(O)c1,-,-,-,-
C=CCNC(=S)N1CCN(c2cc3c(cc2F)c(=O)c(C(=O)O)cn3CC)CC1,-,97.6,-,98.6
CCc1nnc(NS(=O)(=O)c2ccc(NC(=S)NC(=O)c3ccc(F)cc3)cc2)s1,-,-,-,87
COc1ccc(-n2nnc(-c3nc(-c4ccccc4F)no3)c2C)cc1Cl,.,.,-,.
CCOc1ncccc1C(=O)Nc1ccc2c(c1)OCO2,.,.,-,.
O=C(C1CC1)N(CCc1cccs1)C1CCOCC1,.,.,-,.
Cc1cccc(NCc2ccc(O)c3ncccc23)c1C,-,-,59.7,-
Cc1cc(C)n(N=Cc2cc([N+](=O)[O-])ccc2O)c(=O)c1,-,88.9,-,-
O=C(COc1ccc(Cl)cc1)NCC(c1cccc2ccccc12)N1CCOCC1 (configuration not stated),.,.,-,.
Cc1c(Cc2c(Cl)cccc2Cl)c(=O)ccn1C(C)c1ccccc1 (configuration not stated),-,98,-,99
NC(=S)N=Nc1c(O)[nH]c2ccccc12,-,-,-,-
CC(=O)Nc1ccc(NC2=C(Cl)C(=O)c3ccccc3C2=O)cc1,-,-,-,-
COc1cc(C2C(=C(O)c3ccc4c(c3)OCCO4)C(=O)C(=O)N2Cc2ccccc2)ccc1O (configuration not stated),.,.,-,.
Cc1cc(C)n(N=Cc2ccccc2O)c(=O)c1,-,-,-,-
SMILES,Mtb hypoxia rep,Sa RN4220 lethal,SSB-PriA inh,ugtP null kill
Cc1cc(S(=O)(=O)N2CCN(c3ccc(-c4ccc(Cl)cc4)nn3)CC2)ccc1F,.,.,-,.
CC(NC(=O)COC(=O)c1ccc(N2CCCC2=O)cc1)c1ccc(F)cc1 (configuration not stated),33.1,-,-,-
CC(=O)Nc1ccc(NC(=S)NC(=O)/C=C/c2ccco2)cc1,-,-,-,86.0
Cc1ccc(S(=O)(=O)Nc2ccccc2C(=O)Nc2nc(-c3ccc(F)cc3)cs2)cc1,-,88.9,-,89.0
Cc1ccc(-c2nc(COC(=O)c3nnn(-c4ccc(C)c(C)c4)c3C)c(C)o2)cc1,.,.,-,.
O=C(CSc1ccccc1Cl)N1CCC(c2nc3ccccc3s2)CC1,.,95.9,-,97.2
NC(=O)COC(=O)c1oc2ccccc2c1CSc1ccc(Cl)cc1,-,-,-,96
O=C(Nc1ccccc1F)N1CCO[C@H](c2ccc(C(F)(F)F)cc2)C1,.,.,-,.
COC(=O)c1ccc(N2CCc3ccccc32)c([N+](=O)[O-])c1,-,-,52,-
O=C(Nc1ccc2c(c1)OCO2)c1c[nH]c(=O)n(-c2ccc(F)cc2)c1=O,-,-,38!,-
Cc1cc(NC(=O)c2c(F)cccc2F)n(-c2nc3c(cnn3-c3cccc(C)c3C)c(=O)[nH]2)n1,.,.,52.0,.
COc1cccc2cc(C(=O)N3CCC(Cc4n[nH]c(=O)n4-c4ccccc4C)CC3)oc12,.,.,-,.
Oc1ccc(C=NNc2ccc(Cl)nn2)cc1O,-,-,-,-
CC(C)c1cc(NCCOCCO)n2c(nc3ccccc32)c1C#N,-,-,39.0,-
CCCCCCc1cc2cc(-c3nnc(-c4ccccc4O)o3)c(=O)oc2cc1O,-,-,-,97.4
Cc1cc(C)c2c(c1)cc(C)c1nnc(SCC(=O)N3CCCc4ccccc43)n12,-,-,-,96.2
Cn1c(C2CCC(CNC(=O)c3cnn(-c4ccccc4)n3)CC2)nc2ccccc21 (configuration not stated),.,.,-,.

# From PubChem
